Assay outcomes (PubChem)
D2 ag-1: Beta-Arrestin HTS for Positive Allosteric Modulators of the Human D2 Dopamine Receptor: Agonists. activation, % (test concentration not listed). hit rate 0.084% among 360,000. DiscoveRx PathHunter D2 beta-arrestin, luminescence, 90 min; 100% = 57 uM dopamine signal; in the data active = activation above about 40%
Target sequence (P14416 whole entry, looked up): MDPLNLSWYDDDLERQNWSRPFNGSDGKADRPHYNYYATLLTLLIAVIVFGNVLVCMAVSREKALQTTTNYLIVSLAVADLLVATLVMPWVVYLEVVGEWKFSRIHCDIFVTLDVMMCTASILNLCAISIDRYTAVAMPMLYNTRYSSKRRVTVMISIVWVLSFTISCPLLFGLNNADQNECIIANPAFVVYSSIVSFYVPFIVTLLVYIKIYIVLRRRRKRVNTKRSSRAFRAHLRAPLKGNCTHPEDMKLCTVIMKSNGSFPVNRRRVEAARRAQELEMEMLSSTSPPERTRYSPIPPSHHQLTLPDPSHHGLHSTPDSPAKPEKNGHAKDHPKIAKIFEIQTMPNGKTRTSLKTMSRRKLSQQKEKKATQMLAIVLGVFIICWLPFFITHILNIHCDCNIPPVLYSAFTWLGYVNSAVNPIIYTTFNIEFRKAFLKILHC
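DiscoveRx PathHunter D2 beta-arrestin cells (2,100/well) attached overnight, then compound-stimulated 90 min at 37 C in HBSS/10 mM HEPES/0.1% Tween-20 buffer; beta-galactosidase complementation read by luminescence after 1 h at ambient temperature. Dopamine 57 uM final (EC100) as control.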
D2 PAM-1: Beta-Arrestin HTS for Positive Allosteric Modulators of the Human D2 Dopamine Receptor: Potentiators; AID 624464, 2012; D(2) dopamine receptor (Homo sapiens), P14416; potentiation, % (test concentration not listed); DiscoveRx D2 beta-arrestin cells, luminescence, 90 min; 100% = 57 uM dopamine signal; hit rate 0.23% among 360,000; in the data active = potentiation above about 50%
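PathHunter beta-arrestin assay in DiscoveRx D2 cells. Compounds were added with an EC20 of dopamine (50 nM final) for 90 min at 37 deg C. Luminescence was read 1 h after detection reagent, with 57 uM dopamine as the EC100 control.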
D2 antag: HTS Assay for Allosteric Antagonists of the Human D2 Dopamine Receptor: Primary Screen for Antagonists. D(2) dopamine receptor (Homo sapiens), P14416. HEK293 TREx D2 cells, calcium flux, dopamine EC80. inhibition, % at 10 µM. hit rate 2% among 340,000. AID 485344, 2010; in the data active = inhibition above about 30%; inactive = below that, where a call was filed; also: 0% is about no effect
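Calcium flux kinetic readout in an inducible HEK293 TREx D2 line plated overnight at 30 C. After 180 s compound exposure, an EC80 dopamine challenge follows with another 180 s kinetic read to detect antagonism.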
D2 ag-2: HTS Assay for Allosteric Agonists of the Human D2 Dopamine Receptor: Primary Screen for Agonists | HEK293 T-REx D2 cells, calcium flux agonist mode | activation, % at 2 µM | hit rate 0.53% among 340,000;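 active = activation over 3 SD above normal in the single-dose calcium agonist read, cut at about 30% in these data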; also: 0% is about no effect
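HEK293 Trex D2 cells, tetracycline-induced, o/n 30 C 5% CO2; no-wash Ca dye, RT 30–90 min; 10-cycle baseline, 23 nl cpd added, kinetic Ca read 180 s; agonist hits = positive Ca response.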
D2 PAM-2: HTS Assay for Positive Allosteric Modulators of the Human D2 Dopamine Receptor: Primary Screen for Potentiators | hit rate 0.34% among 340,000 | HEK293 T-REx D2, calcium flux, EC20 dopamine potentiation | AID 485347, 2010 | D(2) dopamine receptor (Homo sapiens), P14416 | potentiation, % at 10 µM;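 active = potentiation over 3 SD above the plate norm, cut at about 30% in these data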; also: 0% is about no effect
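Potentiation of an EC20 dopamine calcium response is measured in a force-coupled, tetracycline-inducible Hek293 Trex D2 line. Compound-only kinetic reads over 180 s flag agonists before dopamine addition.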
D3 arrestin ag: qHTS of D3 Dopamine Receptor Agonist: D3 Dopamine Receptor B-arrestin Agonist Confirmatory Assay. shares compounds with D2 ag-2. DiscoveRx D3 beta-arrestin cells, luminescence, 90 min. Potency, µM (highest dose often 76.9 µM), for inactives: at the highest dose activation, usual class: activators. hit rate 4% among 2,300;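 also: potency is read from the fitted curve at half-maximal effect; 100% = dopamine control response; nearly all actives have a fitted effect of over 70% in size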
D2 ag-3: qHTS of D3 Dopamine Receptor Agonist: D2 Dopamine Receptor B-arrestin Agonist Counterscreen; shares compounds with D2 ag-2; DiscoveRx PathHunter D2 beta-arrestin, luminescence, 90 min; response scale: percent relative to full dopamine signal; Potency, µM (highest dose often 76.9 µM), without a hit: at the top dose activation, usual class: activators; hit rate 5.9% among 2,300; AID 720507, 2013; also: potency is read from the fitted curve at half-maximal effect; % of control where 0% means no effect; nearly all actives have a fitted effect of over 70% in size
Numbers without * were called inactive; ? = inconclusive; . = no result given. The list is not random: actives were taken first. Their share in the collection is about 2.4%. Unless noted, calls follow the shape of the dose curve; as a rule, active = well fitted activation curve with a large enough effect; inconclusive = small, poorly fitted or top-dose-only effect; inactive = flat fitted curve, though single readings scatter.

SMILES	D2 ag-1	D2 PAM-1	D2 antag	D2 ag-2	D2 PAM-2	D3 arrestin ag	D2 ag-3
O=C(c1ccc(N2CCOCC2)c([N+](=O)[O-])c1)N1CCN(Cc2ccccc2)CC1	3	-6	-1	60*	-20	-2%	4%
O=C(CN1CCN(c2ccccc2F)CC1)Nc1ccccc1F	1	-35	-1	22	-22	-9%	0%
CC1=C/C(=C\C=C(C#N)C#N)N(C)c2ccccc21	-3	-4	-21	32*	-12	-26%	-8%
CCn1c(=O)n(CC)c2cc(N3CCCCC3)c(NC(=O)Nc3ccccc3Cl)cc21	.	.	.	4	5	.	.
O=C(N/N=C/c1cc2c(cc1Br)OCO2)c1ccccn1	-2	1	15	-1	1	.	.
CCOC(=O)C1CCN(c2c(C(=O)c3ccc(C)cc3)cnc3ccc(F)cc23)CC1	.	.	.	0	-1	.	.
O=C(CCC(=O)N1CCOCC1)NCCc1ccccc1	12	-13	22	2	-9	-4%	26%
COC(=O)c1cccc(NC(=O)CN2CCc3ccccc3C2)c1	-1	0	13	5	6	?	14%
CCOC(=O)C1=C(c2ccccc2)NC(SCC(=O)Nc2cccc(C)c2)=C(C#N)C1c1ccco1 (stereo unspecified)	-1	2	-5	0	-19	.	.
Cc1oc(-c2ccccc2F)nc1CS(=O)(=O)CC(=O)NCCCN1CCN(C)CC1	-1	-8	10	1	0	.	.
COc1ccc(O)c(-c2nc(N)nc(N)n2)c1	-1	-5	-11	0	14	-4%	-4%
CCc1ccc(-c2nn(CC(=O)NCc3ccccc3)c3c2cnc2ccc(C)cc23)cc1	.	.	.	.	10	.	.
C[C@@H]1CCCCCCCCC(=O)OCCN1C(=O)OC(C)(C)C	-1	0	13	1	-4	2%	2%
CCCn1c(COc2ccccc2)nc2ccccc21	?	3	.	.	.	?	18%
COc1ccc(CN([C@H](C)CO)S(=O)(=O)N(Cc2ccccc2)[C@H](CO)C(C)C)cc1	-1	-4	5	0	12	-5%	-6%
COc1ccccc1C(=O)NNC(=O)c1ccc(O)cc1	-1	1	.	.	.	.	.
Cc1ccc(C(=O)COC(=O)CCS(=O)(=O)c2ccccc2)cc1[N+](=O)[O-]	-11	-32	.	.	.	-22%	-16%
O=C(NCc1ccncc1)c1ccc(NS(=O)(=O)c2ccc(F)cc2)cc1	1	-8	.	.	.	-3%	-5%
Cc1ccc(-c2noc(-c3ccccc3NC(=O)C3CC(=O)N(c4ccc(C)cc4)C3)n2)cc1 (stereo unspecified)	.	.	.	-2	7	.	.
CCN(CC)C(=O)c1c(-c2ccccc2)c(-c2ccccc2)nn(C)c1=O	.	.	.	.	-4	.	.
Cc1ccc(NC(=S)N2CCN(c3ccccn3)CC2)c(C)c1	-2	-1	31*	34*	-10	3%	3%
COc1ccc(NC(=O)CN2CCN(c3ccccn3)CC2)cc1Cl	9	-5	-12	66*	-19	?	14%
COc1ccc(C(=O)Nc2ccccc2-c2nc3ccccc3s2)c(OC)c1	.	.	.	0	-6	.	.
O=C(NNC1CCN(Cc2ccccc2)CC1)c1ccccc1	-2	-28	.	.	.	.	.
COc1ccc(-c2nc3c(c(SCC(=O)N4CCCCC4)n2)Cc2c(CO)cnc(C)c2O3)cc1	.	.	.	0	-2	.	.
